# Data published in PubChem BioAssay (NCI).
# This is part of a sample that, as a whole, favours compounds with a hit. Of some 83,000 tested, about 20% had one in any assay.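 Activity criterion: percent growth below 10, measured after cells in 96-well plates were exposed to a single compound concentration for 48 hours.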 A number with no mark means an inactive call. Activity calls are given as the source filed them.
# System: NCI-H23 lung
# Assay: NCI-60 one-dose screen, 48 h (100 = growth as untreated, 0 = no growth, -100 = all killed)
# Details: 10 µM unless noted
row,SMILES,growth
1,O=C1/C(=C/c2ccc(Oc3ccccc3)cc2)N=C(c2ccccc2)N1CCc1cccs1,87.1%
2,O=C1/C(=C/c2ccc(Cl)cc2)N=C(c2ccccc2)N1CCc1cccs1,61.4%
3,COc1ccc(Sc2ccc3[nH]c(=O)nc(N)c3c2)cc1,101%
4,COc1cc(C(=O)N(C(C)C)C2CCCCC2)cc(OC)c1OC,101%
5,COc1ccc(C2OCC(C)(C)CO2)cc1OC,98.3%
6,O=C(NCc1ccco1)C1CCN(S(=O)(=O)c2ccc(Cl)cc2)CC1,77.9%
7,COc1ccc(-c2csc3c2-n2cccc2C3=O)cc1O,11.7%
8,COC(=O)[C@@H]1CCCN1C(=O)[C@@H]1CCCN1C(=O)[C@@H](Cc1c[nH]c2ccccc12)NC(=S)Nc1cc(C(F)(F)F)cc(C(F)(F)F)c1,74.2%
9,CCN1C(=O)C2(Nc3ccccc3S2)c2cc(C)ccc21 (stereo not drawn),111%
10,Cc1nc(-c2ccccc2)cc2c(O)c(C(=O)N/N=C/Cc3ccccc3)[nH]c(=O)c12,100%
11,O=S(=O)(/N=C1C=C/C(=N\S(=O)(=O)c2ccccc2)c2ccccc2\1)c1ccccc1,83.1%
12,CCCOC(=O)c1ccc2c(c1)[N+](=O)C(C(=O)c1ccccc1)=C(C(F)(F)F)[N+]2=O,-75.6% (active)
13,CCCN(CCC)c1ccc(/C=C/c2ccc3cc(OCC)ccc3n2)cc1,83.8%
14,COc1cccc(C2CC(=O)Nc3cc4c(cc32)CCC4)c1OC (stereo not drawn),59%
15,CC1SC(c2ccc(Cl)cc2)N(CCc2cccs2)C1=O (stereo not drawn),-0.245% (active)
16,O=C(O)c1ccccc1Oc1cc(-c2ccco2)nc(OCCBr)n1,105%
17,COc1ccccc1/C=C/C(=O)/C=C/c1ccccc1O,-11.3% (active)
18,COc1cc(/C=C/C(=O)C(=Cc2ccc(F)c(F)c2)C(=O)/C=C/c2ccc(O)c(OC)c2)ccc1O,-24.6% (active)
19,CC1(C)CC(=O)C2=C(C1)Nc1cc3c(cc1C2c1ccc(F)cc1)OCO3 (stereo not drawn),96%
20,Nc1nc(N)c(C=Nc2ccc(Br)cc2)c(Nc2ccc(Br)cc2)n1,97.9%

row,SMILES,growth
1,COc1cc(/C=C2\C(=O)Nc3ccccc32)cc(OC)c1O,66.4%
2,Brc1ccccc1Nc1ccc2nnc(-c3ccncc3)n2n1,92.3%
3,O=C(Nc1nc2ccccc2[nH]1)C(=O)Nc1nc2ccccc2[nH]1,89.6%
4,COc1ccc(C2SC(C)C(=O)N2CCc2cccs2)cc1OC (stereo not drawn),76.4%
5,Oc1ccc(Cl)cc1CNc1nc2ccccc2[nH]1,65.2%
6,CCOC(=O)c1c(-c2cc(OC)c(OC)c(OC)c2)csc1N,92.9%
7,COc1cc(C2CC(=O)Nc3c2ccc2ccccc32)cc(Br)c1OC (stereo not drawn),28.5%
8,Cc1ccc(-c2nnc(COc3ccc(-c4nnc(N)s4)cc3)o2)cc1,79.4%
9,COc1cc(/C=C2\C(=O)N(c3c(Cl)cccc3Cl)c3ccccc32)cc(OC)c1O,48.1%
10,COC(=O)[C@H]1CCCN1C(=O)[C@H]1CCCN1C(=O)[C@@H](Cc1c[nH]c2ccccc12)NC(=S)Nc1cc(C(F)(F)F)cc(C(F)(F)F)c1,69.2%
11,COc1ncnc2c1ncn2C/C(Br)=C(\Br)CCl,15.1%
12,COc1cc(CNCCN2C(=O)c3ccc4c5c(ccc(c35)C2=O)C(=O)N(CCNCc2cc(OC)c(OC)c(OC)c2)C4=O)cc(OC)c1OC,-89.3% (active)
13,O=C1CN2CCC1C/C2=C\c1ccnc2c(Cl)cccc12 (stereo not drawn),92.2%
14,O=C1OCC2=C1C(c1ccc3c(c1)OCO3)CC(=O)N2c1cccc(Cl)c1 (stereo not drawn),90.2%
15,Cc1ccc(C2SCC(=O)N2NC(=O)c2[nH]c3ccc(F)cc3c2-c2ccccc2)cc1 (stereo not drawn),86.6%
16,O=C(Nc1ccccc1)Oc1cccc2cccnc12,87.1%
17,CCOC(=O)c1sc(NC(=O)CN2CCC(Cc3ccccc3)CC2)nc1C,96.2%
18,CN([N-]C(=O)CC(=O)[N-]N(C)C(=S)c1ccccc1)C(=S)c1ccccc1.[Cu+2],-73.8% (active)
19,Clc1cccc(Cl)c1Nc1ccc2nnc(-c3ccncc3)n2n1,95.8%

# System: NCI-H322M lung
# Assay: as above
# Details: 10 µM unless noted
row,SMILES,growth
1,O=C1/C(=C/c2ccc(Oc3ccccc3)cc2)N=C(c2ccccc2)N1CCc1cccs1,93.6%
2,O=C1/C(=C/c2ccc(Cl)cc2)N=C(c2ccccc2)N1CCc1cccs1,82.2%
3,COc1ccc(Sc2ccc3[nH]c(=O)nc(N)c3c2)cc1,96.4%
4,COc1cc(C(=O)N(C(C)C)C2CCCCC2)cc(OC)c1OC,108%
5,COc1ccc(C2OCC(C)(C)CO2)cc1OC,151%
6,O=C(NCc1ccco1)C1CCN(S(=O)(=O)c2ccc(Cl)cc2)CC1,108%
7,COc1ccc(-c2csc3c2-n2cccc2C3=O)cc1O,17.5%
8,COC(=O)[C@@H]1CCCN1C(=O)[C@@H]1CCCN1C(=O)[C@@H](Cc1c[nH]c2ccccc12)NC(=S)Nc1cc(C(F)(F)F)cc(C(F)(F)F)c1,75.8%
9,CCN1C(=O)C2(Nc3ccccc3S2)c2cc(C)ccc21 (stereo not drawn),96.2%
10,Cc1nc(-c2ccccc2)cc2c(O)c(C(=O)N/N=C/Cc3ccccc3)[nH]c(=O)c12,107%
11,O=S(=O)(/N=C1C=C/C(=N\S(=O)(=O)c2ccccc2)c2ccccc2\1)c1ccccc1,107%
12,CCCOC(=O)c1ccc2c(c1)[N+](=O)C(C(=O)c1ccccc1)=C(C(F)(F)F)[N+]2=O,-91.7% (active)
13,CCCN(CCC)c1ccc(/C=C/c2ccc3cc(OCC)ccc3n2)cc1,105%
14,COc1cccc(C2CC(=O)Nc3cc4c(cc32)CCC4)c1OC (stereo not drawn),68%
15,CC1SC(c2ccc(Cl)cc2)N(CCc2cccs2)C1=O (stereo not drawn),21.7%
16,O=C(O)c1ccccc1Oc1cc(-c2ccco2)nc(OCCBr)n1,100%
17,COc1ccccc1/C=C/C(=O)/C=C/c1ccccc1O,24.9%
18,COc1cc(/C=C/C(=O)C(=Cc2ccc(F)c(F)c2)C(=O)/C=C/c2ccc(O)c(OC)c2)ccc1O,59.4%
19,CC1(C)CC(=O)C2=C(C1)Nc1cc3c(cc1C2c1ccc(F)cc1)OCO3 (stereo not drawn),94.8%
20,Nc1nc(N)c(C=Nc2ccc(Br)cc2)c(Nc2ccc(Br)cc2)n1,72.9%

row,SMILES,growth
1,COc1cc(/C=C2\C(=O)Nc3ccccc32)cc(OC)c1O,96%
2,Brc1ccccc1Nc1ccc2nnc(-c3ccncc3)n2n1,95.6%
3,O=C(Nc1nc2ccccc2[nH]1)C(=O)Nc1nc2ccccc2[nH]1,91.8%
4,COc1ccc(C2SC(C)C(=O)N2CCc2cccs2)cc1OC (stereo not drawn),91.7%
5,Oc1ccc(Cl)cc1CNc1nc2ccccc2[nH]1,101%
6,CCOC(=O)c1c(-c2cc(OC)c(OC)c(OC)c2)csc1N,99.4%
7,COc1cc(C2CC(=O)Nc3c2ccc2ccccc32)cc(Br)c1OC (stereo not drawn),33.1%
8,Cc1ccc(-c2nnc(COc3ccc(-c4nnc(N)s4)cc3)o2)cc1,95.9%
9,COc1cc(/C=C2\C(=O)N(c3c(Cl)cccc3Cl)c3ccccc32)cc(OC)c1O,48.2%
10,COC(=O)[C@H]1CCCN1C(=O)[C@H]1CCCN1C(=O)[C@@H](Cc1c[nH]c2ccccc12)NC(=S)Nc1cc(C(F)(F)F)cc(C(F)(F)F)c1,32.8%
11,COc1ncnc2c1ncn2C/C(Br)=C(\Br)CCl,78.9%
12,COc1cc(CNCCN2C(=O)c3ccc4c5c(ccc(c35)C2=O)C(=O)N(CCNCc2cc(OC)c(OC)c(OC)c2)C4=O)cc(OC)c1OC,-68.3% (active)
13,O=C1CN2CCC1C/C2=C\c1ccnc2c(Cl)cccc12 (stereo not drawn),102%
14,O=C1OCC2=C1C(c1ccc3c(c1)OCO3)CC(=O)N2c1cccc(Cl)c1 (stereo not drawn),94.1%
15,Cc1ccc(C2SCC(=O)N2NC(=O)c2[nH]c3ccc(F)cc3c2-c2ccccc2)cc1 (stereo not drawn),111%
16,O=C(Nc1ccccc1)Oc1cccc2cccnc12,138%
17,CCOC(=O)c1sc(NC(=O)CN2CCC(Cc3ccccc3)CC2)nc1C,90.4%
18,CN([N-]C(=O)CC(=O)[N-]N(C)C(=S)c1ccccc1)C(=S)c1ccccc1.[Cu+2],-95.8% (active)
19,Clc1cccc(Cl)c1Nc1ccc2nnc(-c3ccncc3)n2n1,88.5%
